From PubChem BioAssay (EPA / NIEHS) come the findings set out here.

One may read the AC50 as the midpoint of the concentration-response curve, whichever way the signal moves.

Experiment [1] deals with Nuclear respiratory factor 1 (Homo sapiens) (UniProt Q16656). Nature of the experiment: ATG_NRF1_CIS: Attagene CIS-FACTORIAL HepG2 Assay for human Nuclear Respiratory Factor 1 (NRF1) Orphan Gene (AID 2282987). To be noted: HepG2 NRF1 cis-element reporter, Attagene multiplex; actives raise or lower the signal. The method in brief:
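Transcriptional reporter readout, one component of a 52-endpoint multiplexed HepG2 panel. Exposure 24 h; mRNA detected via RT-PCR and fluorescent capillary electrophoresis; fitting in both directions against DMSO.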

The target of experiment [2] is Myc proto-oncogene protein (Homo sapiens) (UniProt P01106). Nature of the experiment: ATG_Myc_CIS: Attagene CIS-FACTORIAL HepG2 Assay for human Myelocytomatosis (Myc) Proto-Oncogene Transcription Factor (AID 2282990). The following applies: HepG2, Attagene cis-reporter transcription factor activity; actives raise or lower the signal. In outline: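 HepG2 cells transiently transfected with multiple cis-promoter-driven reporter transcription units, so endogenous TF activity is read. After 24 h compound exposure, reporter mRNA was quantified by RT-PCR, 6-FAM labelling, HpaI digestion and capillary electrophoresis; bidirectional fit versus DMSO.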

Experiment [3] is described as follows: ATG_NF_kB_CIS: Attagene CIS-FACTORIAL HepG2 Assay for human Nuclear Factor Kappa B (NF-kB) (AID 2282991). The following applies: HepG2 Attagene cis-factorial NF-kB reporter mRNA; actives raise or lower the signal. In outline: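 HepG2, transient multi-reporter transfection, cis promoter elements (endogenous TFs). 24 h exposure. Total RNA → RT → PCR → 6-FAM label → HpaI → CE. Gain/loss vs DMSO.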

The nature of experiment [4]: ATG_NRF2_ARE_CIS: Attagene CIS-FACTORIAL HepG2 Assay for human Nuclear Factor Erythroid 2 Related Factor 2 (NFR2) response to Antioxidant Response Elements (ARE) (AID 2282992). The following applies: HepG2 Attagene ARE/NRF2 reporter, transcription factor activity; actives raise or lower the signal. In outline:
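Endogenous transcription factor activity read out as reporter transcript levels (RT-PCR plus capillary electrophoresis, fluorescence) in transiently transfected HepG2 cells. Measured at 24 h after dosing; gain or loss of signal fitted versus DMSO.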

A short description of experiment [5]: ATG_Oct_MLP_CIS: Attagene CIS-FACTORIAL HepG2 Assay for human Octamer-Binding Transcription Factor (Oct) (AID 2282993). The following applies: HepG2 Attagene cis-factorial Oct reporter, mRNA; actives raise or lower the signal. In outline: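 Transient MRTU transfection of HepG2 → 24 h compound treatment → RNA isolation, reverse transcription, PCR → 6-FAM primer extension, HpaI digest → capillary electrophoresis. Activity fitted both directions against DMSO.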

Experiment [6] concerns the target Cellular tumor antigen p53 (Homo sapiens) (UniProt P04637). The experiment in a line: ATG_p53_CIS: Attagene CIS-FACTORIAL HepG2 Assay for human p53 Transcription Factor (AID 2282994). The following applies: HepG2 p53 cis-element reporter, Attagene mRNA; actives raise or lower the signal. In outline: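 Endogenous p53 activity read in transiently transfected HepG2 from a cis-element-driven reporter transcript after 24 h exposure. RNA reverse-transcribed, PCR-amplified, fluorescently labelled and sized by capillary electrophoresis; gain or loss fitted against DMSO baseline.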

The nature of experiment [7]: BSK_3C_TissueFactor: BioMAP Diversity Plus: 3C Assay for Tissue Factor Biomarker Activity (AID 2282997). The following applies: BioMAP 3C HUVEC, tissue factor biomarker readout; actives raise or lower the signal. The method in brief: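 Tissue factor on primary human umbilical vein endothelium was read by ELISA 24 h after dosing, gain or loss relative to DMSO. Cytotoxicity ran alongside via SRB (0.1%, TCA-fixed, 560 nm).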

Experiment [8] can be described thus: BSK_3C_VCAM1: BioMAP Diversity Plus: 3C Assay for Vascular cell adhesion molecule 1 (VCAM1) Biomarker Activity (AID 2282999). To be noted: BioMAP 3C HUVEC, VCAM1 ELISA, cytokine-stimulated; actives raise or lower the signal. In outline: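 Vascular primary endothelium (human umbilical vein) was exposed to chemicals and assayed 24 h later. VCAM-1 levels came from ELISA, with DMSO serving as baseline for bidirectional fitting.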

Experiment [9] can be described thus: BSK_4H_Eotaxin3: BioMAP Diversity Plus: 4H Assay for Eotaxin 3 Biomarker Activity (AID 2283000).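 As to outcome: CCL26 protein level quantified by ELISA in parallel with SRB cytotoxicity check.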 To be noted: primary human endothelial cells (HUVEC); actives raise or lower the signal. In outline: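 Human umbilical vein endothelial cells (BSK_4H system) dosed with test chemical; Eotaxin-3 (CCL26) measured by ELISA 24 h after dosing. Bidirectional curve fitting relative to DMSO negative control as baseline.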

Experiment [10] concerns the target human Peroxisome Proliferator-activated Receptor delta (PPARd), PPARD (gene 5467) (UniProt Q03181). Nature of the experiment: ATG_PPARd_TRANS: Attagene TRANS-FACTORIAL HepG2 Assay for human Peroxisome Proliferator-activated Receptor delta (PPARd) (AID 2283002; active = hit-call score of the fitted dose curve at least 0.9, where 1 is the maximum). In outline: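 HepG2 cells transiently transfected with multiplexed GAL4-UAS reporter units and exogenous chimeric NR-Gal4 proteins; 24 h compound exposure. Reporter mRNA measured by RT-PCR, 6-FAM labelling, HpaI digestion and capillary electrophoresis; gain of signal versus DMSO.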

Read-out in experiment [11]: Intercellular Adhesion Molecule 1 (ICAM1), ICAM1 (gene 3383)
The experiment in a line: BSK_3C_ICAM1: BioMAP Diversity Plus: 3C Assay for Intercellular Adhesion Molecule 1 (ICAM1) Biomarker Activity (AID 2283003). To be noted: primary human endothelial cells (HUVEC); actives raise or lower the signal. The method in brief: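 Chemicals are dosed onto primary human umbilical vein endothelium (3C system). After 24 h, ICAM-1 is measured by ELISA, and responses are fitted bidirectionally relative to DMSO.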

Experiment [12] has as its target human Retinoic Acid Receptor beta (RARb), RARB (gene 5915) (UniProt P10826). The experiment in a line: ATG_RARb_TRANS: Attagene TRANS-FACTORIAL HepG2 Assay for human Retinoic Acid Receptor beta (AID 2283004; active = hit-call score of the fitted dose curve at least 0.9, where 1 is the maximum). In outline: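 Induction of reporter mRNA from a chimeric RARb-Gal4 construct was measured by RT-PCR, FAM labelling, HpaI digestion and capillary electrophoresis. Measurements followed 24 h compound treatment of transiently transfected human HepG2 liver cells, with DMSO as baseline.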

Experiment [13] in a line: BSK_3C_Proliferation: Cell Proliferation Assessment in the BioMAP Diversity Plus: 3C Assay (AID 2283006).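 As to AC50: potency may reflect either rise or fall in cell number versus DMSO.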 To be noted: primary human endothelial cells (HUVEC). The method in brief: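 Cells (human umbilical vein endothelial, sub-confluent) receive test chemical; after 48 h they are fixed in 10% trichloroacetic acid, stained with 0.1% SRB and read at 560 nm. Activity is referenced to DMSO, fitting increases and decreases.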

The target in experiment [14] is Peroxisome proliferator-activated receptor gamma (Homo sapiens) (UniProt P37231). The experiment in a line: ATG_PPARg_TRANS: Attagene TRANS-FACTORIAL HepG2 Assay for human Peroxisome Proliferator-activated Receptor-gamma (PPARg) (AID 2283007; active = hit-call score of the fitted dose curve at least 0.9, where 1 is the maximum). In outline:
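Multiplexed reporter transcription units in HepG2, 24 h dosing, reporter transcripts quantified by fluorescent RT-PCR and capillary electrophoresis. Increase over DMSO scored.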

For experiment [15], the target named is Nuclear receptor subfamily 1 group I member 2 (Homo sapiens) (UniProt O75469). Nature of the experiment: ATG_PXR_TRANS: Attagene TRANS-FACTORIAL HepG2 Assay for human Pregnane X Receptor (PXR) (AID 2283008; active = hit-call score of the fitted dose curve at least 0.9, where 1 is the maximum). In outline:
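Transactivation by exogenous PXR–GAL4 fusion measured as reporter transcript induction after 24 h compound treatment of transfected human HepG2 cells. Read-out via RT-PCR and capillary electrophoresis of labelled fragments, fitted upward relative to DMSO.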

Experiment [16] deals with Retinoic acid receptor alpha (Homo sapiens) (UniProt P10276). Nature of the experiment: ATG_RARa_TRANS: Attagene TRANS-FACTORIAL HepG2 Assay for human Retinoic Acid Receptor alpha (RARa) (AID 2283005; active = hit-call score of the fitted dose curve at least 0.9, where 1 is the maximum;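 as to AC50: potency for increased reporter signal meaning RARa activation over DMSO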). The method in brief: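 HepG2 cells transiently transfected with multiple reporter units expressing chimeric RARα-GAL4 fusion, with GAL4-UAS-driven reporters. After 24 h compound exposure, reporter mRNA induction quantified by RT-PCR and capillary electrophoresis with fluorescent labeling; gain-of-signal fitted relative to DMSO control.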

Experiment [17] deals with human Retinoic Acid Receptor gamma (RARg), RARG (gene 5916) (UniProt P13631). The experiment in a line: ATG_RARg_TRANS: Attagene TRANS-FACTORIAL HepG2 Assay for human Retinoic Acid Receptor gamma (RARg) (AID 2283009; active = hit-call score of the fitted dose curve at least 0.9, where 1 is the maximum). In outline: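 TRANS format measured activity of exogenous NR-GAL4 fusion (RARg) in transfected HepG2 liver cells after 24 h dosing. Induced reporter RNA was detected by RT-PCR/capillary electrophoresis fluorescence, analysed in the positive direction against DMSO.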

Experiment [18] addresses human Peroxisome Proliferator-activated Receptor alpha (PPARa), PPARA (gene 5465) (UniProt Q07869). Nature of the experiment: ATG_PPARa_TRANS: Attagene TRANS-FACTORIAL HepG2 Assay for human Peroxisome Proliferator-activated Receptor alpha (PPARa) (AID 2283001; active = hit-call score of the fitted dose curve at least 0.9, where 1 is the maximum). In outline: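 Cells (HepG2) are transfected with multiple reporter transcription units, exposed to chemical for 24 h, then total RNA is reverse-transcribed and amplified. Labelled products are quantified by capillary electrophoresis; induction is referenced to DMSO.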

SMILES strings stand for the structures. Records with an inconclusive call do not appear. The source made the active and inactive calls. The calls were made as follows, unless noted: active = hit-call score of the fitted dose curve at least 0.9, where 1 is the maximum; inactive = score below 0.9.

Sequence of Cellular tumor antigen p53 (Homo sapiens) (P04637 whole entry, looked up): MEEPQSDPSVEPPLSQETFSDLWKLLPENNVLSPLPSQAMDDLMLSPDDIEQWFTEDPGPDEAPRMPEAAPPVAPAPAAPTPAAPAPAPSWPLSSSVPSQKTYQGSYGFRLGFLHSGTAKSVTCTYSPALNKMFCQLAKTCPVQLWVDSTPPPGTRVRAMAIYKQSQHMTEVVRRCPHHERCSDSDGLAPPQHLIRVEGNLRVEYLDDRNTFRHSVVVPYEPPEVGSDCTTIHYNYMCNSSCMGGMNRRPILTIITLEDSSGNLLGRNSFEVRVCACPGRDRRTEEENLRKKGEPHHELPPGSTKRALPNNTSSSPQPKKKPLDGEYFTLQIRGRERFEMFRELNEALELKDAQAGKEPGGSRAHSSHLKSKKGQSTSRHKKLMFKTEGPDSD
Sequence of human Peroxisome Proliferator-activated Receptor delta (PPARd), PPARD (gene 5467) (Q03181 whole entry, looked up, the tested form may be a part): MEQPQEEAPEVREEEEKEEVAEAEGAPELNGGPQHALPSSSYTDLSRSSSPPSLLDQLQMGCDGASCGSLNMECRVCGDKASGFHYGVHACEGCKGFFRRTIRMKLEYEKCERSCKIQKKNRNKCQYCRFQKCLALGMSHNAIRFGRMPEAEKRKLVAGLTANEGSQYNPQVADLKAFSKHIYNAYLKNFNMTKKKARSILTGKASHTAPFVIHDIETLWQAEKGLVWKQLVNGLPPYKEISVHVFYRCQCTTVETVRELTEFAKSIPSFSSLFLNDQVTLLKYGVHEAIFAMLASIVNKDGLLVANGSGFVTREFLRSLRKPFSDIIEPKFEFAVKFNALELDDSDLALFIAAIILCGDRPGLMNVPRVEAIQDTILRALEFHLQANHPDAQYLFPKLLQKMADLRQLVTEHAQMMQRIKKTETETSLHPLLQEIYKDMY
Sequence of Nuclear receptor subfamily 1 group I member 2 (Homo sapiens) (O75469 whole entry, looked up, the tested form may be a part): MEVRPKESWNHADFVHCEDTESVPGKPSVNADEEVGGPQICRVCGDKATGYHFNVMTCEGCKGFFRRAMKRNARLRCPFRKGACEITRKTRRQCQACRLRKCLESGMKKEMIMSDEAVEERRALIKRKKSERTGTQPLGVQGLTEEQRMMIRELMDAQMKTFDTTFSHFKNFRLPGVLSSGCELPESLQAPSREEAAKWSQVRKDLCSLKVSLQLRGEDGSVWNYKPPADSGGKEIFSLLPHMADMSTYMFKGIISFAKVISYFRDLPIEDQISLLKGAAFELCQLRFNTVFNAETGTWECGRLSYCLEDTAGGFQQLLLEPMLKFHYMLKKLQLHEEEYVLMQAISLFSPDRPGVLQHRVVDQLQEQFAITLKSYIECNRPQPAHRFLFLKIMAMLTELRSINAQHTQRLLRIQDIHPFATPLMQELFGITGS
Sequence of Peroxisome proliferator-activated receptor gamma (Homo sapiens) (P37231 whole entry, looked up): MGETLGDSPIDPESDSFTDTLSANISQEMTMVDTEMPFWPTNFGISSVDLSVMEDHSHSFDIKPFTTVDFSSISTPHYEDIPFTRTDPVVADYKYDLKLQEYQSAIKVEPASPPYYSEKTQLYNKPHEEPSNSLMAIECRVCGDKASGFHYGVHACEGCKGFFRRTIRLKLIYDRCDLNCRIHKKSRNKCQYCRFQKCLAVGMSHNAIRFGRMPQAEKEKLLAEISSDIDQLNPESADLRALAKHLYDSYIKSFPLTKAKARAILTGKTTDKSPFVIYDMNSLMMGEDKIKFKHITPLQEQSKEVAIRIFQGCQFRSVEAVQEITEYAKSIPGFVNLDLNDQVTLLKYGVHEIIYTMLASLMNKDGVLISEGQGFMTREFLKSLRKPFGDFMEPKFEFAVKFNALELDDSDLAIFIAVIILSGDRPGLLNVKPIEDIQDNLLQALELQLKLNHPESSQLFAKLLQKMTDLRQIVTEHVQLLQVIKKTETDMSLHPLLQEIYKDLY
Sequence of human Retinoic Acid Receptor beta (RARb), RARB (gene 5915) (P10826 whole entry, looked up, the tested form may be a part): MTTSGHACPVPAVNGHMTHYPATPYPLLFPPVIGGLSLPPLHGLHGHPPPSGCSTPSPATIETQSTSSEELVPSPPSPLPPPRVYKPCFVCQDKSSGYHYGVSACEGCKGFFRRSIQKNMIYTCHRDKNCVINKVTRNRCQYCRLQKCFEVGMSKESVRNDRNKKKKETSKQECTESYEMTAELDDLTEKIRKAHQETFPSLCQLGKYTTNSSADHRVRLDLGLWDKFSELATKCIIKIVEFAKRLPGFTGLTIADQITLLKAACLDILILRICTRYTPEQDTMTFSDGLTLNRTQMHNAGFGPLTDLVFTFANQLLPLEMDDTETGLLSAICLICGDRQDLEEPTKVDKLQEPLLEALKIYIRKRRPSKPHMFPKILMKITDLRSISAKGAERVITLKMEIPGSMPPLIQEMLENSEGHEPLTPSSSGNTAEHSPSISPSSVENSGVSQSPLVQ
Sequence of Retinoic acid receptor alpha (Homo sapiens) (P10276 whole entry, looked up, the tested form may be a part): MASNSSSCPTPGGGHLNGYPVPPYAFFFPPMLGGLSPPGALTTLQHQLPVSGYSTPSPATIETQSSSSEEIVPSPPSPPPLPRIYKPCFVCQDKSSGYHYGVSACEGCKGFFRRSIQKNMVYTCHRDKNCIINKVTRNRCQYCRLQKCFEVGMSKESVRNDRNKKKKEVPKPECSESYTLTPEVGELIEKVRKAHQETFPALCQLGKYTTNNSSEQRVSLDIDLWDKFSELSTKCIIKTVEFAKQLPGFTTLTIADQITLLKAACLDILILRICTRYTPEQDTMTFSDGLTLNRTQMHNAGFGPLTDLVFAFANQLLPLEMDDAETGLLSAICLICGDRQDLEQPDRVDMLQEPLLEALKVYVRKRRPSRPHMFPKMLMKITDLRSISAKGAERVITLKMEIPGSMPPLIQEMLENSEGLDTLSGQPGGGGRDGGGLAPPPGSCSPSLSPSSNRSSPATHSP
Sequence of human Retinoic Acid Receptor gamma (RARg), RARG (gene 5916) (P13631 whole entry, looked up, the tested form may be a part): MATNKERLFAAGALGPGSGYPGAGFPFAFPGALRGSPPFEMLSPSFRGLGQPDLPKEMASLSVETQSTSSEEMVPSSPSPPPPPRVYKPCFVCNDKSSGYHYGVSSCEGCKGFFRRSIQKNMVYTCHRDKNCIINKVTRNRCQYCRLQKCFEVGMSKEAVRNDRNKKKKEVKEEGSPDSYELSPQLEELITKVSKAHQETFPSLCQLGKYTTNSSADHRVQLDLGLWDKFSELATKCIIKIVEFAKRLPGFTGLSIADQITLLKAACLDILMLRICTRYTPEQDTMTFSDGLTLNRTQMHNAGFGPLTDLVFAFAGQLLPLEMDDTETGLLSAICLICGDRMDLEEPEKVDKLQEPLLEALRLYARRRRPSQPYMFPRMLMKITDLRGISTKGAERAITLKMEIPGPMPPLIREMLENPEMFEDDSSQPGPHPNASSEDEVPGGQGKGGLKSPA
Sequence of Nuclear respiratory factor 1 (Homo sapiens) (Q16656 whole entry, looked up): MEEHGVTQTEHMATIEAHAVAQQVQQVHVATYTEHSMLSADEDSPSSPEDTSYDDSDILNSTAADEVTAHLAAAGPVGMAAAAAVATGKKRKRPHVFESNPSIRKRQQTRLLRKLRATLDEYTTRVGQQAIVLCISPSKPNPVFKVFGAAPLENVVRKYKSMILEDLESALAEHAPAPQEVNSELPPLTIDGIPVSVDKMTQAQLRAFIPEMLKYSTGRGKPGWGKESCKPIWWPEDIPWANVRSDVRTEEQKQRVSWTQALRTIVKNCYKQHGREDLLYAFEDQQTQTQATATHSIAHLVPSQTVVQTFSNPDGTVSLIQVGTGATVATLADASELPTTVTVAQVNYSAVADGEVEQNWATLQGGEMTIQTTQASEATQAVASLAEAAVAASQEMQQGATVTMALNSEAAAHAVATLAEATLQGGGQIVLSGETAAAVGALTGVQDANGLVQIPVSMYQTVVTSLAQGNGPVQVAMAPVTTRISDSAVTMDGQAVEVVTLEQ
Sequence of Myc proto-oncogene protein (Homo sapiens) (P01106 whole entry, looked up): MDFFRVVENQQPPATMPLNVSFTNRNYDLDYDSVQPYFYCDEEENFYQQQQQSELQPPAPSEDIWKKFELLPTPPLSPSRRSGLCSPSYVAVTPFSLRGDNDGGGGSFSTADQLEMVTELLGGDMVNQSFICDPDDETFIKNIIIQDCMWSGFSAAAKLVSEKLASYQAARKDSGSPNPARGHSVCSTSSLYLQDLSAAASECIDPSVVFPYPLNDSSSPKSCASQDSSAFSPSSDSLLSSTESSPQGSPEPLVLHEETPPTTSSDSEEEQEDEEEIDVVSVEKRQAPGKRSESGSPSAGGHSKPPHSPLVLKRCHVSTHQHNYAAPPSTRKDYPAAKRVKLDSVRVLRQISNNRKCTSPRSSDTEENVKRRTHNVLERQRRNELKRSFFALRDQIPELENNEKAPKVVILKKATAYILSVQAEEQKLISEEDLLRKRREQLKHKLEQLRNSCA
Sequence of human Peroxisome Proliferator-activated Receptor alpha (PPARa), PPARA (gene 5465) (Q07869 whole entry, looked up): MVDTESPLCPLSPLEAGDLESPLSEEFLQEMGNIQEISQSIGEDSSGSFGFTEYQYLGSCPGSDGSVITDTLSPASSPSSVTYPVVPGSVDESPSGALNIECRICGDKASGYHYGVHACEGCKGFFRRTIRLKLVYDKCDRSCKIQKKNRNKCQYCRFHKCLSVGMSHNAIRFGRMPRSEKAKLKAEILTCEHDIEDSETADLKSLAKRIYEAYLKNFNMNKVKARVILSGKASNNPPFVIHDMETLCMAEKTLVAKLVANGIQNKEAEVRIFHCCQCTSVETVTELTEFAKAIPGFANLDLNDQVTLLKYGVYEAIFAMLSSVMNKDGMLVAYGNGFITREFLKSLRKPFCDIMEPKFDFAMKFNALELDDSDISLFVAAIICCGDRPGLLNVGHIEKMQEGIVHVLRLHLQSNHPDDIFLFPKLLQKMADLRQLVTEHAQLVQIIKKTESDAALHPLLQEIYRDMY

`O=C=Nc1cccc2c(N=C=O)cccc12`: the compound was called inactive in experiment [1], in [2], in experiment [3], in experiment [4], in experiment [5] and in experiment [6]. For the same compound, the result in [7], in [8], in experiment [9], in [10], in experiment [11] and in experiment [12] was inactive. The outcome in experiment [13] and in [14] was inactive. Moreover, the AC50 in experiment [15] was 0.628 µM (active).
Take `CC(C)OC=O`: the call in experiment [1], in experiment [2], in experiment [3], in experiment [4], in [5] and in experiment [6] was inactive. For the same compound, the result in experiment [14] and in [15] was inactive.
For `Cc1cnccn1`, the compound was classed as inactive in experiment [1], in experiment [2], in [3], in experiment [4], in experiment [5] and in experiment [6]. Besides, the result in [7], in [8], in experiment [9], in experiment [10], in experiment [11] and in [16] was inactive. Also, the result in experiment [13], in [15] and in experiment [17] was inactive.
For the compound `CC(C)CCCC(C)CCO` (centres undefined), the result in [1], in [2], in experiment [3], in [4], in [5] and in [6] was inactive. The compound was classed as inactive in experiment [10], in experiment [14] and in experiment [15]. The AC50 was 36.4 µM (active) in [7]; 33.9 µM (active) in experiment [8]; 36.5 µM (active) in experiment [9]; 35.5 µM (active) in [11]; 30.4 µM (active) in [13].
With `NC(=O)C(F)(F)C(F)(F)C(F)(F)C(F)(F)C(F)(F)C(F)(F)C(F)(F)F`, the result in experiment [1], in experiment [2], in experiment [3], in experiment [4], in experiment [5] and in experiment [6] was inactive. Further, the outcome in [7], in [8], in [9], in experiment [11], in experiment [12] and in experiment [16] was inactive. Besides, the result in experiment [13], in [14], in experiment [15] and in [17] was inactive.
Consider `CCCCCCCCCc1ccc(OCCO)cc1`, for which the call in experiment [1], in experiment [2], in experiment [3], in experiment [5], in [6] and in [10] was inactive. Also, the compound was called inactive in experiment [14] and in experiment [17]. Besides, the results for the AC50 in [4] and in experiment [15] were 5.92 µM (active) and 0.732 µM (active), respectively.
With `Nc1cccnc1N`, the compound was called inactive in experiment [1], in experiment [2], in experiment [3], in experiment [5], in [6] and in experiment [10]. Further, the compound was classed as inactive in experiment [12], in experiment [14] and in experiment [17]. Also, the results for the AC50 in experiment [4] and in experiment [16] were 17.9 µM (active) and 70.8 µM (active), respectively.
Regarding `CC(C)OC(=O)COc1ccc(Cl)cc1Cl`, the result in [1], in [2], in experiment [3], in [4], in experiment [5] and in experiment [6] was inactive. Besides, the outcome in experiment [14], in [15] and in experiment [17] was inactive.
As to `NCC(F)(F)C(F)(F)C(F)(F)C(F)(F)C(F)(F)C(F)(F)C(F)(F)C(F)(F)F`, the outcome in experiment [1], in [2], in experiment [3], in [4], in [5] and in [6] was inactive. Moreover, the outcome in experiment [7], in [8], in experiment [9], in experiment [11], in experiment [12] and in experiment [16] was inactive. Further, the result in [13], in experiment [14], in [15] and in experiment [17] was inactive.
For the compound `Cc1cccc(C)n1`, the compound was classed as inactive in [1], in [2], in experiment [3], in [4], in experiment [5] and in experiment [6]. The compound was classed as inactive in experiment [12], in [14] and in experiment [15].
On to `O=C(Cl)c1ccc(Cl)cc1Cl`, for which the outcome in experiment [1], in experiment [2], in experiment [3], in [4], in [5] and in experiment [6] was inactive. Besides, the compound was classed as inactive in [18], in [10], in [16], in experiment [14] and in experiment [17].
Turning to `CCCCOC(=O)C(C)O` (centres undefined), the outcome in experiment [1], in experiment [2], in experiment [3], in [4], in experiment [5] and in experiment [6] was inactive. Further, the call in experiment [10], in experiment [12], in experiment [14] and in [17] was inactive.
